Set-up in all cases: scale not given: direction of the effect not stated beside the values
For test [1], the target named is Protein translocase subunit SecA (Escherichia coli (strain K12)) (UniProt P10408). The test is described as follows: Assay to Identify E. coli SecA ATPase Inhibitors. The class given is functional. The conditions noted are these: 30 µM.
Test [2] concerns the target T1, Ubiquitin-activating enzyme e1, putative (Leishmania donovani (strain BPK282A1)) (UniProt E9BSI1).
T1 sequence (whole entry): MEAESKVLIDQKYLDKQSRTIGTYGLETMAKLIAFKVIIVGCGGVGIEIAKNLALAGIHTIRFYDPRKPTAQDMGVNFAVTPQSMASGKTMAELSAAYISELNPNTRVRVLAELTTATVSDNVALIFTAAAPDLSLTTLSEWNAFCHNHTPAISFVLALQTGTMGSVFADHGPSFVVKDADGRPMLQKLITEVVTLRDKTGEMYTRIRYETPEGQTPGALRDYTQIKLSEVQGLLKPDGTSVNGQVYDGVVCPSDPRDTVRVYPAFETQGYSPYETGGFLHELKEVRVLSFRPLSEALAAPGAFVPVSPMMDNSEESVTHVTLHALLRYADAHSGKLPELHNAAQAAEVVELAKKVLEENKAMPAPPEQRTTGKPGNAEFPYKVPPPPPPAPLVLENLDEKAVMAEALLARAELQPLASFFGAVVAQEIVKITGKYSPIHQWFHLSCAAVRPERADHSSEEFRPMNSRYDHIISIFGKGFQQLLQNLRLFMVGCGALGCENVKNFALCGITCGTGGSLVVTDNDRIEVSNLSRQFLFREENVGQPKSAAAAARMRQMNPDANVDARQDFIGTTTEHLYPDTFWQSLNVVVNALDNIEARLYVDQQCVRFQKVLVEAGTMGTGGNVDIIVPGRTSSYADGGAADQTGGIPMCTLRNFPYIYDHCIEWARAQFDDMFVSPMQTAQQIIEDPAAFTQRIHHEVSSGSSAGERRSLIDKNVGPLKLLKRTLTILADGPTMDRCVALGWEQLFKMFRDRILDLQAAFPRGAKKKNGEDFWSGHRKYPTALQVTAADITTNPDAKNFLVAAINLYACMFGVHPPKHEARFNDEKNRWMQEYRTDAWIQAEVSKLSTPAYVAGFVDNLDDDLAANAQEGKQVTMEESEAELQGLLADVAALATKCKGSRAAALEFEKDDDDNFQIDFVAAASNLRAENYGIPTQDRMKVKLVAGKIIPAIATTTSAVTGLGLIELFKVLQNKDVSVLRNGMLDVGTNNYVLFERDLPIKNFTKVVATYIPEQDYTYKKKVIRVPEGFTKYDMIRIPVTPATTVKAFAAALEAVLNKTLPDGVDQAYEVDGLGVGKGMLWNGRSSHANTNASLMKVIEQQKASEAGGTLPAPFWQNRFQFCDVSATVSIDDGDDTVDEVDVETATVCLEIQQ
As to the kind of experiment: Leishmania donovani Ubiquitin Activating Enzyme (LdE1). It counts as functional. The conditions noted are these: 30 µM.

Test [3] addresses AMP-activated protein kinase, AMPK (Homo sapiens) (UniProt P54646+O43741+P54619+Q9UGJ0+Q9Y478+Q13131+Q9UGI9). The test is described as follows: AMP-dependent Kinase enzyme assay. An in vitro enzyme assay that detects ADP turnover that is directly proportional to AMPK activity. This uses naive AMPK that is activated during the assay with MK-8722. The following applies: 30 µM. It counts as functional.

Test [4] has as its target Sialic acid-binding Ig-like lectin 9 (Homo sapiens) (UniProt Q9Y336). As to the kind of experiment: Hs-Siglec9 ALPHAscreen SOP 20170721. The conditions noted are these: 10 µM.
In a further test the test system is Trypanosoma cruzi. The test is described as follows: Trypanosoma cruzi phosphomannomutase and mannose-1-phosphate guanylyltransferase assay. It counts as functional. The following applies: 10 µM.
Test [5] concerns the target T2, Arginase-2, mitochondrial (Homo sapiens) (UniProt P78540).
T2 sequence (whole entry): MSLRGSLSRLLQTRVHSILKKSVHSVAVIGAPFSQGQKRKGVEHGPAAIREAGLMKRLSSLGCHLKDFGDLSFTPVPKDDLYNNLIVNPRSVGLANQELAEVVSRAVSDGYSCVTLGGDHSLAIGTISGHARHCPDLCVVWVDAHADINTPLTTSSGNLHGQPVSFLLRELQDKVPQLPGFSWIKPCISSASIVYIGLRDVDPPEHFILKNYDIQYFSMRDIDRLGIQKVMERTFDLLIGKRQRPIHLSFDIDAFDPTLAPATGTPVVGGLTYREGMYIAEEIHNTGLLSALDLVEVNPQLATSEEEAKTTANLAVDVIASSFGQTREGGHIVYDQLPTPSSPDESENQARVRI
As to the kind of experiment: in vitro enzyme assay to detect the production of urea directly proportional to the activity of Arginase II. Further: in the data most compounds retested in dose-response had high values. The class given is functional. The following applies: 33.3 µM.

The target of test [6] is T3, Proteasome subunit beta (Trypanosoma cruzi) (UniProt O96673).
T3 sequence (whole entry): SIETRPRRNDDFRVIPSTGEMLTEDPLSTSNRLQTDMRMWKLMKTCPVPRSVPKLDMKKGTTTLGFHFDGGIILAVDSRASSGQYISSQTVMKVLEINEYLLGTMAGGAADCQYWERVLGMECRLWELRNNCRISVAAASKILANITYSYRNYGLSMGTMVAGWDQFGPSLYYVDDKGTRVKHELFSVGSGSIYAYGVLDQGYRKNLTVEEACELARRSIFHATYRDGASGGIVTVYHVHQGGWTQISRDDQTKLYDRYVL
The test is described as follows: Trypanosoma cruzi proteasome chymotrypsin-like activity (TcProtChymo) assay. Further: in the data most compounds retested in dose-response had high values. It counts as functional. The conditions noted are these: 9.37 µM.

Another test is filed under the species Homo sapiens. As to the kind of experiment: To identify inhibition of the IFN signalling (Jak-Stat) pathway via expression of an eGFP reporter gene under the control of an IFN-stimulated response element (ISRE) containing MxA promoter. It counts as functional. The conditions noted are these: 30 µM. For orientation: In a reporter assay the amount or activity of a reporter protein is the signal.

For test [7], the target named is T4, Tyrosyl-tRNA synthetase, putative (Trypanosoma cruzi (strain CL Brener)) (UniProt Q4DSP6).
T4 sequence (whole entry): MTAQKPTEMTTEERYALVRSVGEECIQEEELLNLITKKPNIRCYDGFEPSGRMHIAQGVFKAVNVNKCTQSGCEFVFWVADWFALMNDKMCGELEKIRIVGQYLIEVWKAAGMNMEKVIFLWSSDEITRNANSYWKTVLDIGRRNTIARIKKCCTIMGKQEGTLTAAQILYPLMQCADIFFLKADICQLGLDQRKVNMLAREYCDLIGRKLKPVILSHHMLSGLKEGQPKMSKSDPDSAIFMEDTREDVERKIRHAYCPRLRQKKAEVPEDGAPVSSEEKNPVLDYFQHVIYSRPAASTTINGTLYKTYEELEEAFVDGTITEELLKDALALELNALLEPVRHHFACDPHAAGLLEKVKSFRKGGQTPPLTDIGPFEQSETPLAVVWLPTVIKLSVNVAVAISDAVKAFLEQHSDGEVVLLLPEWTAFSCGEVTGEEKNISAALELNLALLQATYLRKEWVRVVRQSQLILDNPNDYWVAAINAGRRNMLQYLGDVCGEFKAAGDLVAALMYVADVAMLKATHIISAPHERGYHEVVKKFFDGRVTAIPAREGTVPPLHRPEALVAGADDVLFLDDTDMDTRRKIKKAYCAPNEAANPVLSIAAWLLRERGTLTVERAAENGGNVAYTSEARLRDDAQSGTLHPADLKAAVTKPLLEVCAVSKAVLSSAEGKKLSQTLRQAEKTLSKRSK
As to the kind of experiment: Trypanosoma cruzi tyrosyl tRNA synthetase (TcYRS) _High Tyrosine SOP. Further: in the data most compounds retested in dose-response had high values. The class given is functional. The following applies: 30 µM.

Test [8] has as its target T4, Tyrosyl-tRNA synthetase, putative (Trypanosoma cruzi (strain CL Brener)). As to the kind of experiment: Trypanosoma cruzi tyrosyl tRNA synthetase (TcYRS) SOP. The class given is functional. The conditions noted are these: 30 µM.
Test [9] deals with Chromo domain-containing protein 1 (Saccharomyces cerevisiae (strain ATCC 204508 / S288c) (Baker's yeast)) (UniProt P32657). The test is described as follows: ScCHD-1 Enzyme Inhibition Assay. Further: in the data most compounds retested in dose-response had high values. The class given is functional. The conditions noted are these: 30 µM.
Chain of Chromo domain-containing protein 1 (Saccharomyces cerevisiae (strain ATCC 204508 / S288c) (Baker's yeast)) (P32657 whole entry, the tested form may be a part): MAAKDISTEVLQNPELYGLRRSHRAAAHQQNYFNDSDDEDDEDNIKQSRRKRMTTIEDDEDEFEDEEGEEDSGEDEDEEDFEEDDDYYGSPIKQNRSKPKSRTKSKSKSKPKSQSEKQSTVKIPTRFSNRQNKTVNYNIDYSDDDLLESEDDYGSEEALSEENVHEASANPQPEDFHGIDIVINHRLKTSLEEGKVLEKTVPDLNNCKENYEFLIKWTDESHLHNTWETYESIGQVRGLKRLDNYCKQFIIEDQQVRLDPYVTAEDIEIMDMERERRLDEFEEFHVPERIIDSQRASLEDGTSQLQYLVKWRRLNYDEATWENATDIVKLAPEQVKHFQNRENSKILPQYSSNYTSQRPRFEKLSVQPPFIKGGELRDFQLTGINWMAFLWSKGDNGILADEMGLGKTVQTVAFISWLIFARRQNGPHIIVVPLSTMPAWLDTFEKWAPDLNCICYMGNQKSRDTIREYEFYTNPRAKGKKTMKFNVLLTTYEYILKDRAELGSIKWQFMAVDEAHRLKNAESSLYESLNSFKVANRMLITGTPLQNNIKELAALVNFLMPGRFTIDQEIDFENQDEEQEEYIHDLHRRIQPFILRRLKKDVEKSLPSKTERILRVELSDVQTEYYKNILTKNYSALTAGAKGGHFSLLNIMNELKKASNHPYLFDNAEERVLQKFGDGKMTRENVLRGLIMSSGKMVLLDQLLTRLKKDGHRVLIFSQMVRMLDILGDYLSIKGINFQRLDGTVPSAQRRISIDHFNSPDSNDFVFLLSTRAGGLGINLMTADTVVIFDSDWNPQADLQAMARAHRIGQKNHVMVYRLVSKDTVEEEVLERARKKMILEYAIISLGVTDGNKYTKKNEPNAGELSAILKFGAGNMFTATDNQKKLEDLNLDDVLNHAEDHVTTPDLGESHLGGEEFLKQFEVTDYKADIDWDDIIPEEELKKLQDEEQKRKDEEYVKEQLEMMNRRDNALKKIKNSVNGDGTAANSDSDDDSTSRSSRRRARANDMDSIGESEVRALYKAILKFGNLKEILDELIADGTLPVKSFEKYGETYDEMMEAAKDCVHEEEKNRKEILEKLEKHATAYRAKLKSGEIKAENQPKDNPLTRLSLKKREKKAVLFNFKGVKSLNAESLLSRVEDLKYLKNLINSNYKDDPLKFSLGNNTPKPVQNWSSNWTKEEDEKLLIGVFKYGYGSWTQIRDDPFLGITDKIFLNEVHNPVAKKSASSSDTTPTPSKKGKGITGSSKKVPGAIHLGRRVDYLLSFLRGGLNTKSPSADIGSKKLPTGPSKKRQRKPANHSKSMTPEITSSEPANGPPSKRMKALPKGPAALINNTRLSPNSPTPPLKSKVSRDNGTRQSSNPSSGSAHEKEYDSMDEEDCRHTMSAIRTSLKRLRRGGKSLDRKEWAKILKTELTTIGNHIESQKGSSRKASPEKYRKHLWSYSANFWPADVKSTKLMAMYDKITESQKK

For some of these results: Potency and affinity values are given separately.

Chain of Sialic acid-binding Ig-like lectin 9 (Homo sapiens) (Q9Y336 whole entry): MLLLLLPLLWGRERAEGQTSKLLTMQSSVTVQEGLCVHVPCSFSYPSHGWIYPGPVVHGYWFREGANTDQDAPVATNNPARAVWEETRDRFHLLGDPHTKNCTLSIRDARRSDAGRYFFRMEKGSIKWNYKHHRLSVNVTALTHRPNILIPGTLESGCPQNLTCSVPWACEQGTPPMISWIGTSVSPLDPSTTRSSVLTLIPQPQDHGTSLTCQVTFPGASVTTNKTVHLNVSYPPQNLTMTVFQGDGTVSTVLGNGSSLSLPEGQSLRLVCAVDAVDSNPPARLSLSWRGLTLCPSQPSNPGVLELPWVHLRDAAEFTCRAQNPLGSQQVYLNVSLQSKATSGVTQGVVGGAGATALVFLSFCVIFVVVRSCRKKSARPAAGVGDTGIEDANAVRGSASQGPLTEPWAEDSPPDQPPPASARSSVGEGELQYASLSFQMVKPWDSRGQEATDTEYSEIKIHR
Chain of Protein translocase subunit SecA (Escherichia coli (strain K12)) (P10408 whole entry): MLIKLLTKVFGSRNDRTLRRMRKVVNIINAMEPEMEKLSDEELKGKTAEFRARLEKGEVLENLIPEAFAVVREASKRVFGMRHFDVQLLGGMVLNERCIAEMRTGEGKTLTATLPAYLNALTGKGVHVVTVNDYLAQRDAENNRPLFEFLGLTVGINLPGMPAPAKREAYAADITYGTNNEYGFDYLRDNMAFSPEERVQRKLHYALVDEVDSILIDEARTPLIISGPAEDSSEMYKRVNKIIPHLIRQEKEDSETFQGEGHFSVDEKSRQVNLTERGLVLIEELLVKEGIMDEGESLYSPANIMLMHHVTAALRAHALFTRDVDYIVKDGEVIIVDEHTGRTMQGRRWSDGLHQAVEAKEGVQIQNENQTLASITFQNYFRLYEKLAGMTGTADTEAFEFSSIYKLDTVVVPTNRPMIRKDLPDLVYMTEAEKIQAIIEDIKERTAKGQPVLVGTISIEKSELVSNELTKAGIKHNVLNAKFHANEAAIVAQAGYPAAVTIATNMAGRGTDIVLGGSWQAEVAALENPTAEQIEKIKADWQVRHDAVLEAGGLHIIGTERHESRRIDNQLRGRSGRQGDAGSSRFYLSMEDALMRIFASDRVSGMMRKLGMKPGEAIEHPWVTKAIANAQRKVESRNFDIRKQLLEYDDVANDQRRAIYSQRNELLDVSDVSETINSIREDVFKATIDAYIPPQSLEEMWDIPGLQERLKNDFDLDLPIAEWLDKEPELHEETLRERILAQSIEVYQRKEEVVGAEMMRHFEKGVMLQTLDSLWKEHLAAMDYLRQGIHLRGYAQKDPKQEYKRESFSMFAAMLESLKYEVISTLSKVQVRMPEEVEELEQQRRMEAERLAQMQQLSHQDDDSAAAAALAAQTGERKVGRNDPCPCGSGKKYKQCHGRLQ

Take `CCc1nc(CN(C(C)=O)C2CCN(Cc3cnc(C)cn3)C2)no1` (stereo unspecified): the Percent Effect was -1.41% in test [1]; 22.8% in [2]; -8.69% in [3]; -10.4% in test [4]; -3.31% in the test with Trypanosoma cruzi; 4.18% in [5]. For the same molecule, the Percent Effect is 5.16% in test [6]; 27.4% in the test listed under Homo sapiens; 4.43% in test [7]; 13.9% in test [8]; -6.99% in test [9].

In the case of `CCCSCC(=O)NS(=O)(=O)c1ccc2c(c1)OCCO2`, the Percent Effect in test [1] is -2.66%; in [2], -2.63%; in [3] it was 5.73%; in test [4], 7.23%; with Trypanosoma cruzi it was 1.5%; in test [5], 3.45%. Also, the Percent Effect was 2.34% in test [6]; -0.713% in the test filed under Homo sapiens; 1.47% in test [7]; 0% in test [8]; -4.12% in test [9].

For `Cc1nn(C)c(C)c1C1CCCN1C(=O)c1ccc(Cl)o1` (stereo unspecified), the Percent Effect in test [1] was -4.75%; in test [2], 2.7%; in test [3], 0.29%; in [4] it was -6.5%; with Trypanosoma cruzi it was 4.88%; in test [5] it was -3.33%. Further, the Percent Effect is 1.27% in test [6]; 5.89% in the test listed under Homo sapiens; 4.95% in test [7]; -6.1% in [8]; 1.72% in [9].

Consider `COC(=O)C(NC(=O)COC1CCCC1)c1cc(F)ccc1F` (stereo unspecified), for which the Percent Effect is -6.55% in test [1]; 7.79% in test [2]; -4.98% in test [3]; 20.1% in [4]; 5.06% with Trypanosoma cruzi; -7.83% in test [5]. For the same molecule, the Percent Effect in [6] was 2.7%; in the test listed under Homo sapiens, -0.885%; in [7] it was 4.85%; in test [8], 21.9%; in [9], -9.9%.

As for `CSc1ccc(C(CN)N2CCc3sccc3C2)cc1` (stereo unspecified), the Percent Effect in test [1] was 0.534%; in [2] it was -15.8%; in test [3] it was -4.11%; in test [4], -9.22%; with Trypanosoma cruzi, 3.6%; in [5], -5.92%. In addition, the Percent Effect is 6.42% in test [6]; 39.7% in the test listed under Homo sapiens; 17% in [7]; 28.6% in test [8]; 1.73% in test [9].

As to `CCCNC(=O)Nc1cc2c(cc1SC)OCCO2`, the Percent Effect in test [1] is -5.72%; in test [2], 13.5%; in test [3] it was -3.48%; in test [4], 12.2%; with Trypanosoma cruzi, 2.93%; in [5] it was 11.2%. The Percent Effect in test [6] was 10.7%; in the test listed under Homo sapiens, -1.29%; in test [7] it was 8.91%; in test [8] it was 8.54%; in test [9], -6.19%.

As for `c1cnc(-c2nc(CNCCn3cccn3)cs2)nc1`, the Percent Effect in [1] is -0.355%; in test [2], -2.63%; in test [3], 7.92%; in test [4], -0.779%; with Trypanosoma cruzi it was -1.5%; in test [5] it was -2.68%. Further, the Percent Effect in test [6] is 7.18%; in the test listed under Homo sapiens, 9.32%; in [7], -0.49%; in [8], -4.88%; in [9], -6.78%.

As for `CCN1CCC(NC(=O)CN2CCc3c(nc(C4CC4)n3C)C2)CC1`, the Percent Effect in test [1] is -2.61%; in [2], -5.2%; in test [3], -9.14%; in test [4] it was 13.3%; in the test with Trypanosoma cruzi it was 0.374%; in [5], 6.76%. Moreover, the Percent Effect in test [6] is -2.37%; in the test filed under Homo sapiens it was -16.3%; in [7], 1.94%; in test [8] it was 0%; in test [9], -7.12%.

As to `c1cnnc(NCC2CN(CCN3CCCCC3)CCO2)c1` (stereo unspecified), the Percent Effect in test [1] is -2.02%; in [2] it was -7.79%; in test [3], 5.05%; in test [4], 6.18%; in the test on Trypanosoma cruzi it was 9.74%; in [5] it was -3.56%. Moreover, the Percent Effect was 1.01% in test [6]; -18.9% in the test listed under Homo sapiens; 0.971% in test [7]; 7.32% in [8]; -2.7% in test [9].

As for `CC1c2ncc(CN3CCN(C)CC3)n2CCN1CC1CC1` (stereo unspecified), the Percent Effect in test [1] was -1.8%; in test [2], 18.7%; in test [3], -6.67%; in test [4] it was 5.11%; with Trypanosoma cruzi it was 5.99%; in [5] it was -54.7%. In addition, the Percent Effect in [6] is 6.33%; in the test listed under Homo sapiens, -3.72%; in test [7] it was 6.25%; in test [8], 17.5%; in [9], -8.05%.

On to `Cc1cc(C(N)=O)ccc1NC(=O)c1nc(N2CCCC2)ncc1Cl`, for which the Percent Effect in test [1] is 0.24%; in test [2] it was 0%; in [3] it was -4.73%; in test [4] it was -1.27%; in the test on Trypanosoma cruzi it was -8.4%; in test [5] it was 6.67%. Besides, the Percent Effect was 11.1% in test [6]; 1.42% in the test filed under Homo sapiens; 5.94% in test [7]; 3.66% in test [8]; 2.96% in test [9].

Values taken from ChEMBL document CHEMBL3988442, “University of Dundee, Small-Polar-MMV Screening Library” (2021).
